Screening data: PubChem, National Center for Advancing Translational Sciences (NCATS)
Rows were chosen to be rich in hits. Some 1.1% of all compounds tested hit in one or more screens of this group.
p53 reactivation – restores transcriptional activity of mutant p53. 0.063% of 320,000 active. Potency, µM (highest dose often 92.2 µM), for inactives: at the highest dose activity change, positive = activation, hits mostly activators. AID 504706. H1299 p53-A138V BP100-luciferase reporter, luminescence, 24 h; also: potency is read from the fitted curve at half-maximal effect; % of control where 0% means no effect; nearly all actives have a fitted effect of over 45% in size
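p53-null H1299 cells stably carrying temperature-sensitive p53-A138V and a BP100-luciferase reporter were pinned with compounds (4-point, 1:5 series) and held 24 hrs at 37 deg C. Luminescence was read 10 min after detection reagent.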
gsp antagonist – antagonizes gsp, the McCune-Albright syndrome mutation. 0.4% of 340,000 active. Potency, µM (series often up to 76.9 µM), for the others: at the top dose activity change, negative = inhibition, hits mostly inhibitors. AID 624288. gsp-mutant cells, cAMP HTRF, 30 min; calls by dose curve; cell line not stated here;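 also: intracellular cAMP measured with PDE inhibitor Ro 20-1724 present during compound exposure; potency is read from the fitted curve at half-maximal effect; % is scaled to controls: 0 for no effect and ±100 for the full control effect; nearly all actives have a fitted effect of over 65% in size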
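HTRF cAMP read-out (cAMP-d2 plus anti-cAMP antibody-K in lysis buffer, 30 min RT). Before lysis, cells are exposed to compounds with […] for 30 min at 37C in DPBS containing Ca/Mg, BSA and Tween 20.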
Tb PFK block – inhibitors of T. brucei phosphofructokinase; O15648; T. brucei PFK, ADP-Glo luminescence; Potency, µM (top dose mostly 57.5 µM), without a hit: at the highest dose activity, negative = inhibition, hits mostly inhibitors; 0.17% of 330,000 active;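 also: potency is read from the fitted curve at half-maximal effect; 0% = uninhibited 1x PFK enzyme wells and -100% = no-enzyme wells; nearly all actives have a fitted effect of over 60% in size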
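Compounds were pin-transferred as a titration series up to 57 uM into substrate buffer (0.5 mM F6P, 0.1 mM ATP, pH 8.0), then 1.25 nM PFK was added and reactions ran 45 min before ADP-Glo detection.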
RXFP1 antagonist – RXFP1 (human) relaxin receptor antagonism. HEK293-RXFP1, relaxin-stimulated cAMP HTRF, 30 min; hits give low values. activity change, negative = inhibition, % at 57.5 µM. 0.59% of 350,000 active. Q9HBX9;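 active = activity change of -60% or lower, but not beyond a set lower limit; inconclusive = change between -60% and -40%, or beyond the set limit; inactive = change above -40%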; also: % is scaled to controls: 0 for no effect and ±100 for the full control effect
Target sequence (Q9HBX9 whole entry, looked up): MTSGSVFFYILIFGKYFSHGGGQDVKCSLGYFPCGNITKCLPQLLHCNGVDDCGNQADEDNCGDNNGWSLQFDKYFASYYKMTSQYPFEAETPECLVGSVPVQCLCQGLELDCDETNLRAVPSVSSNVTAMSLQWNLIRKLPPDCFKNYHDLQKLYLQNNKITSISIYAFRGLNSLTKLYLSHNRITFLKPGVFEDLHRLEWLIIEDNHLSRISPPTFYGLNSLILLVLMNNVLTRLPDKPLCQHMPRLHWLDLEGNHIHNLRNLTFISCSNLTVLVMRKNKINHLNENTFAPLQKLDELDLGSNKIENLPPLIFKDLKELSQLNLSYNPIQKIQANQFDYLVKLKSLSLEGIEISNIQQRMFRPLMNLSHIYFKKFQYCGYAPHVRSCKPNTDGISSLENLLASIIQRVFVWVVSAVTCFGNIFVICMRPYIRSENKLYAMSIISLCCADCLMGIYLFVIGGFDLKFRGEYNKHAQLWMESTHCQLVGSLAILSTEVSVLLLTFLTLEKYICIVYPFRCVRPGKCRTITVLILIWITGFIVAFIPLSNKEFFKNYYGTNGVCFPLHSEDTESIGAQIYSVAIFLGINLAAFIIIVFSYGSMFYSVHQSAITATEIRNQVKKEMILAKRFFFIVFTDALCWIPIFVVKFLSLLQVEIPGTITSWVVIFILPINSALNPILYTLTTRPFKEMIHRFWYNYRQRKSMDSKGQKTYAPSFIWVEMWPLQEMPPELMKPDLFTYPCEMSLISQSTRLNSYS
RXFP1 agonist – agonists of human relaxin receptor RXFP1; HEK293T-RXFP1 cAMP TR-FRET, 30 min; response scale: percent of porcine relaxin response, buffer zero; Potency, µM (highest dose often 57.5 µM), for the others: at the top dose activation, hits mostly activators; 0.3% of 370,000 active; also: potency is read from the fitted curve at half-maximal effect; % is scaled to controls: 0 for no effect and ±100 for the full control effect; nearly all actives have a fitted effect of over 60% in size
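Agonist response is measured as cAMP accumulation in an RXFP1-transfected HEK293T line under PDE4 inhibition. Values are scaled between buffer-only and 29 nM porcine relaxin, and EC50s come from standard Hill equation fits.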
gsp ag – agonists of gsp mutant (McCune-Albright syndrome). gsp mutant cells, cAMP HTRF, 30 min. Potency, µM (highest dose often 76.9 µM), for inactives: at the top dose activation (cAMP increase), actives largely listed as activators. 0.13% of 340,000 active. AID 624287; active = well fitted activation curve with a large enough effect; inconclusive = small, poorly fitted or top-dose-only effect, or another doubt; inactive = no such curve, though single readings can be large or run the other way; cell line not stated here;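 also: phosphodiesterase inhibitor Ro 20-1724 added with compounds to block cAMP breakdown; potency is read from the fitted curve at half-maximal effect; nearly all actives have a fitted effect of over 60% in size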
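Cells stably selected in G418 were plated at 2000/well, grown 16-24 hr, then given compounds in DMSO with the PDE inhibitor […] (300 uM solution added) for 30 min at 37C; cAMP was read by HTRF.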
* = called active by the depositor; ? = inconclusive; . = no result shown; ! = not active in a repeat; [ ] = remark or other dose. Unless noted, calls follow the shape of the dose curve; as a rule, active = well fitted curve in the direction sought with a large enough effect; inconclusive = small, poorly fitted or top-dose-only effect, or another doubt; inactive = no such curve, though single readings can be large; an effect the other way counts as inactive or inconclusive.

SMILES | p53 reactivation | gsp antagonist | Tb PFK block | RXFP1 antagonist | RXFP1 agonist | gsp ag
Cc1cccc(NC(=O)CNC(=O)c2cccc(-n3cccc3)c2)c1C | 2% | -1% | 21µM* | -17 | 0% | ?
Cc1cccc(CN2CCSc3sccc3C2=O)c1 | -4% | . | 4% | -27 | 1% | 0%[15.4 µM]
O=C(CCCSc1nc2ccccc2[nH]1)N1CCN(c2ccccc2)CC1 | 0% | -11% | 2% | -2 | 0% | 3%
C=CCn1c(-c2cccn(Cc3ccc(Cl)cc3)c2=O)n[nH]c1=S | 4% | -18% | 0%[0.46 µM] | 16 | 0% | -27%
O=C(c1cc(COc2cccc3cnccc23)on1)N1CCCC(CCCO)C1 (stereo unspecified) | -10% | 35µM* | 3% | -14 | 0% | 11%
COc1cc(/C=C2/C(=N)N3OC(C)=CC3=NC2=O)ccc1OC(=O)c1ccco1 | 3% | -4% | 17% | -75* | 2% | 6%[15.4 µM]
COc1ccc(C(=O)Nc2ccccc2C(=O)O)cc1NC(=O)C(c1ccccc1)c1ccccc1 | 6% | 40µM* | 1% | -24 | 0% | -2%
S=c1nc2c(n[nH]1)c1ccccc1n2CCc1ccccc1 | . | 1% | 2% | -115* | 3% | -40%
Cc1sc2ncnc(N3CCC(C(=O)N(C)CC(=O)Nc4ccccc4Cl)CC3)c2c1C | . | ? | -1% | 4 | 2% | -18%
CCC1CCCCN1CCCNC(=O)CNC(=O)c1nn(-c2ccc(OC)cc2)c(=O)c2ccccc12 (stereo unspecified) | -2% | -22% | 4% | 1 | 4% | 2%[15.4 µM]
COc1ccc2c(C)cc(=S)[nH]c2c1 | -4% | 9% | 0% | 28 | 20µM* | 40%[15.4 µM]
CCOC(=O)NC(=O)/C(C#N)=N/Nc1ccc(F)cc1 | 5% | 25µM* | 2% | 5 | 0% | 20%
COc1ccc(CCN2C(=O)C(O)=C(C(=O)c3ccco3)C2c2cccs2)cc1OC (stereo unspecified) | 0% | 32% | -14% | 16 | ? | 18µM*
C=CCn1c(SCC(=O)NC2CCCC2)nc2scc(-c3ccco3)c2c1=O | 1% | -14% | -2% | -62* | 1% | -23%
O=C(Nc1cnc(N2CCC(N3CCCCC3)CC2)c(C(=O)O)c1)c1ccc(Br)cc1 | . | . | . | 3 | 0% | .
Nc1cccc(-c2cn3cc(C(F)(F)F)cc(Cl)c3n2)c1 | ? | 5% | -4% | -2 | 3% | -22%
CCOc1ccc(Cn2nnc(C(=O)NCc3ccc(OC)cc3)c2N)cc1 | -4% | -23% | 1% | . | 32µM* | -38%
CCOc1ccc(S(=O)(=O)Nc2ccccc2SC)c2cccnc12 | -5% | 13µM* | -6% | 7 | -3% | -16%
O=C(Nc1ccc2c(c1)OCCO2)c1ccccc1F | 15% | 0% | -10% | -4 | -1% | -27%
CCOC(=O)c1sc(=NC(=O)c2cccs2)n(C)c1C | -5% | -1% | 3% | -13 | 28µM* | -10%[15.4 µM]
CCOC(=O)c1c(C)n(C)c2ccc(OCC(O)CN3CCN(C)CC3)cc12 (stereo unspecified) | -2% | 0% | -2% | . | 2% | 25%
O=C(Nc1nc(-c2nc3ccccc3s2)cs1)C1COc2ccccc2O1 (stereo unspecified) | ? | -22% | 4% | . | 21% | 11µM*
O=C(CN1CCCCCC1)Nc1ccc(Oc2ccccc2)cc1 | 15% | 2% | -4% | -64* | 0% | 14%
CSc1cc(-c2ccc(Cl)cc2)n(Cc2ccccc2)c(=O)c1C#N | 1% | 3% | -2% | 2 | 22µM* | -49%
CCc1nonc1NC(=O)c1oc2ccc(Br)cc2c1C | 3% | 10% | 2% | -14 | 25µM*! | -22%
CC(C)N(C(=O)[C@H]1CC(CC(=O)NCCC2=CCCCC2)C(=O)N2CCc3c([nH]c4ccccc34)[C@]12C)C(C)C (stereo partly specified) | -10% | -13% | -9% | . | . | .
O=C(COc1cccc(C(F)(F)F)c1)NCC(c1ccco1)N1CCCC1 (stereo unspecified) | -9% | -2% | 2% | 4 | . | -30%
